Reference: ChEMBL document CHEMBL3988442, “University of Dundee, Small-Polar-MMV Screening Library” (2021)
The whole screen tested about 69,000 compounds, of which about 1,000 (1.4%) showed an effect of 50% or more. This excerpt belongs to a sample that is enriched for strong results.

Test system: Leishmania donovani
Test: Leishmania intramacrophage assay
Type: functional, organism-based
Design: scale not given: in the data most compounds retested in dose-response had high values

O=C(c1ccc2[nH]c(=O)[nH]c2c1)N1CCC(Nc2cccnn2)CC1
Percent Effect (30 µM): -0.4678%

Oc1ccc(Br)c(CNc2cccc(-c3nnc[nH]3)c2)c1
Percent Effect (30.3 µM, […]): 51.72%

Oc1c(F)cc(CNc2cccc(-c3nnc[nH]3)c2)cc1F
Percent Effect (30.3 µM, […]): 16.51%

c1cc(NCc2ccsc2)cc(-c2nnc[nH]2)c1
Percent Effect (30.3 µM, […]): 34.15%

CN(CCO)C(=O)Nc1ccn(-c2cccc(C(F)(F)F)c2)n1
Percent Effect (30.3 µM, […]): 13.55%

Cc1nc2n(n1)CC(NCc1csc(-c3ccsc3)n1)CC2 (stereo unspecified)
Percent Effect (30 µM): 1.329%

O=C(NC[C@H]1OC[C@@H](NC2COC2)[C@@H]1O)c1cccs1
Percent Effect (30.3 µM, […]): 17.79%

Cc1ccc2c(c1)C(=O)NCC1(CCN(C(=O)c3cc(C)no3)CC1)O2
Percent Effect (30.3 µM, […]): 77.82%

Cc1ccc2c(c1)C(=O)NCC1(CCN(C(=O)c3ccnn3C)CC1)O2
Percent Effect (30.3 µM, […]): 23.56%

Cc1ccc2c(c1)C(=O)NCC1(CCN(C(=O)c3ccccn3)CC1)O2
Percent Effect (30.3 µM, […]): 39.06%

Cc1cccc(C)c1OC1CN(C(=O)C2CC(=O)N(C(C)(C)C)C2)C1 (stereo unspecified)
Percent Effect (30.3 µM, […]): 48.27%

CN1C(=O)C(c2ccccc2)CC12CCN(CCN)CC2 (stereo unspecified)
Percent Effect (30.3 µM, […]): 16.5%

CCc1cc(NCCCOC2CCCC2)ncn1
Percent Effect (30.3 µM, […]): 51.18%

CCc1cc(NCCCN(C)C2CCCC2)ncn1
Percent Effect (30.3 µM, […]): 22.72%

CCc1cc(NCCCOC2CCN(C)CC2)ncn1
Percent Effect (30.3 µM, […]): -6.301%

Cn1ccc(CN2CCC3(CCCN3CC3CC3)CC2)n1.O=C(O)C(F)(F)F.O=C(O)C(F)(F)F
Percent Effect (30.3 µM, […]): 41.38%

O=C(CC1CN(Cc2ccccc2)CCO1)NC1CCSCC1 (stereo unspecified)
Percent Effect (30.3 µM, […]): 18.94%

Cc1ccc(CC(=O)N(C)CC2(O)CCN(c3ccccn3)C2)s1 (stereo unspecified)
Percent Effect (30 µM, 30.03 µM): 24.75%

CC(=O)c1cnc(NCCN2CCCC(c3ccccc3)C2)nc1C (stereo unspecified)
Percent Effect (30.3 µM, […]): -39.73%

O=C(C1CCOC1)N1CCN(CC(F)(F)F)c2ccccc21 (stereo unspecified)
Percent Effect (30.3 µM, […]): 25.18%

O=C(C1CCCOC1)N1CCN(CC(F)(F)F)c2ccccc21 (stereo unspecified)
Percent Effect (30.3 µM, […]): -20.84%

O=C(C1COCCO1)N1CCN(CC(F)(F)F)c2ccccc21 (stereo unspecified)
Percent Effect (30.3 µM, […]): 56.8%

CC(C)Cc1cc(CN2C[C@H]3CC[C@@H]2CN(Cc2cscn2)C3)n[nH]1
Percent Effect (30.3 µM, […]): 2.738%

CC(C)(C)c1cc(CN2C[C@@H]3CC[C@H](C2)N(Cc2ccccn2)C3)n[nH]1
Percent Effect (30.3 µM, […]): 9.516%

CC(C)(C)c1cc(CN2C[C@H]3CC[C@@H]2CN(Cc2cscn2)C3)n[nH]1
Percent Effect (30.3 µM, […]): 99.99%

CCCc1n[nH]c(C2CN(C(=O)c3ccco3)CCO2)n1 (stereo unspecified)
Percent Effect (30 µM, 30.03 µM): 22.5%

Cc1nc2c(c(NCCN3CCOCC3)n1)CCN(C)C2
Percent Effect (30.3 µM, […]): 32.47%

CCN(CC)CCCNc1nc(C)nc2c1CCN(C)C2.O=C(O)CC(O)(CC(=O)O)C(=O)O
Percent Effect (30.3 µM, […]): 53.93%

Cc1nc2c(c(NCCCN3CCOCC3)n1)CCN(C)C2
Percent Effect (30.3 µM, […]): 22.12%

Cc1nccc([C@H]2C[C@@H]3CCN(C(=O)c4c(C)noc4C)C[C@H]3O2)n1
Percent Effect (30.3 µM, […]): 16.88%

Cc1ccccc1OCCSc1nnc(CC2CCS(=O)(=O)C2)n1C (stereo unspecified)
Percent Effect (30.3 µM, […]): 22.12%

COCc1cc(N2CCOC(c3ccc(Cl)cc3)C2)ncn1 (stereo unspecified)
Percent Effect (30.3 µM, […]): 15.44%

COCc1cc(N2CCOC(c3ccc(F)cc3)C2)ncn1 (stereo unspecified)
Percent Effect (30.3 µM, […]): -18.01%

COCc1cc(N2CCOC(c3ccc(Cl)c(Cl)c3)C2)ncn1 (stereo unspecified)
Percent Effect (30.3 µM, […]): 54.26%

COCc1ncn(Cc2nc(-c3ccc(OC)cc3F)oc2C)n1
Percent Effect (30.3 µM, […]): -35.79%

COc1ccc(-c2nc(CN3CCCC(OC)C3)c(C)o2)c(F)c1 (stereo unspecified)
Percent Effect (30.3 µM, […]): 76%

CCCOC1CCCN(Cc2nc(-c3ccc(F)cc3F)oc2C)C1 (stereo unspecified)
Percent Effect (30.3 µM, […]): -16.44%

COc1cccc(CN(C(=O)Nc2nncs2)C2CCC(O)CC2)c1 (stereo unspecified)
Percent Effect (30.3 µM, […]): 1.528%

O=C1NC2(CCN(C(=O)c3ccnnc3)CC2)CC1c1ccccc1 (stereo unspecified)
Percent Effect (30.3 µM, […]): 21.04%

COC(=O)c1cccc(-c2nc(CC3CCN(C)CC3)no2)c1
Percent Effect (30.3 µM, […]): 10.91%

CCCN1CCC(Cc2noc(-c3ncccc3C)n2)CC1
Percent Effect (30.3 µM, […]): 17.75%

CN1CCC(Cc2noc(-c3cccc4c3OCC4)n2)CC1
Percent Effect (30.3 µM, […]): 31.67%

CC(=O)c1ccccc1-c1nc(CC2CCN(C)CC2)no1
Percent Effect (30.3 µM, […]): 87.64%

CCCN1CCC(Cc2noc(-c3cc4cccnc4nc3C)n2)CC1
Percent Effect (30.3 µM, […]): 32.81%

CCCN1CCC(Cc2noc(-c3cccnc3OC)n2)CC1
Percent Effect (30.3 µM, […]): 57.42%

CSCc1noc(CNC(=O)C2CCN(C3CCCCC3)CC2)n1
Percent Effect (30.3 µM, […]): 24%

Cc1noc(C)c1CN(C)c1ncnc2ccccc12
Percent Effect (30.3 µM, […]): 12.67%

CC(Cn1cc(Br)cn1)C(=O)Nc1ccc(Cl)cn1 (stereo unspecified)
Percent Effect (30.3 µM, […]): -88.88%

CC(C)c1nc(C2CCCN(C(=O)CCn3cncn3)C2)no1 (stereo unspecified)
Percent Effect (30 µM): 13.68%

O=C(Cc1ccc(F)cc1)NCCNc1cc(N2CCCC2)ncn1
Percent Effect (30.3 µM, […]): -9.653%

CCN1CC(COC(=O)c2ccc(N(C)C)cc2F)CC1=O (stereo unspecified)
Percent Effect (30.3 µM, […]): 23.8%

CCN1CC(COC(=O)c2ccc(Br)cc2F)CC1=O (stereo unspecified)
Percent Effect (30.3 µM, […]): 87.43%

CCN1CC(COC(=O)c2cc(Br)ccc2F)CC1=O (stereo unspecified)
Percent Effect (30.3 µM, […]): -7.569%

COc1ccccc1CC(=O)N1CCCC1Cn1nc(C)cc1C (stereo unspecified)
Percent Effect (30.3 µM, […]): 13.95%

O=C1O[C@@H]2CN(Cc3cccc(O)c3)C[C@@H]2N1CCCN1CCOCC1
Percent Effect (30.3 µM, […]): 8.802%

CCOc1ccc(Cl)c(C(=O)NC)n1
Percent Effect (30 µM): 10.53%

O[C@@H]1C[C@@H](c2nc(-c3ccccc3)no2)N(CC2CCCCC2)C1
Percent Effect (30.3 µM, […]): 18.41%

COc1ccnc(CN(C)C(=O)CSc2nnc(N)s2)c1
Percent Effect (30.3 µM, […]): 23.55%

COc1ccc(CN(C)C(=O)CSc2nnc(N)s2)c(OC)c1OC
Percent Effect (30.3 µM, […]): 28.05%

CCn1ccc(CN(C)C(=O)CSc2nnc(N)s2)n1
Percent Effect (30.3 µM, […]): 54.38%

CC(C(=O)N1CCCCC1)N1CCN(c2ncc(Cl)cn2)CC1 (stereo unspecified)
Percent Effect (30.3 µM, […]): 6.463%

Cc1cc(S(=O)(=O)N2CCC(S(C)(=O)=O)C2)ccc1F (stereo unspecified)
Percent Effect (30.3 µM, […]): 24.83%

CS(=O)(=O)C1CCN(S(=O)(=O)c2ccc(F)c(F)c2)C1 (stereo unspecified)
Percent Effect (30.3 µM, […]): 54.9%

CS(=O)(=O)C1CCN(S(=O)(=O)c2ccc(F)c(F)c2)CC1
Percent Effect (30.3 µM, […]): -2.266%

O=C(NCc1ccccn1)N1CC=C(c2ccccc2)CC1
Percent Effect (30.3 µM, […]): 1.233%

Cc1nc(C2CCN(C)CC2)cc(N2CCOc3ccc(Cl)cc3C2)n1
Percent Effect (30.3 µM, […]): 85.22%

Cc1nc(CCN)cc(N2CCC(O)(c3ccccc3)C2)n1 (stereo unspecified)
Percent Effect (30.3 µM, […]): 11.63%

Cc1nc(N)nc(N2CCOc3ccc(CO)cc3C2)c1C
Percent Effect (30.3 µM, […]): -5.312%

CCN(C)CC(=O)N1CCC(c2cc(N3CCOCC3)nc(C)n2)CC1
Percent Effect (30.3 µM, […]): -5.475%

Cc1nc(CCN)cc(N2CCC(O)(c3ccc(Cl)cc3)CC2)n1
Percent Effect (30.3 µM, […]): 77.75%

Cc1nc(CCN)cc(N2CCOc3ccc(Cl)cc3C2)n1
Percent Effect (30.3 µM, […]): 63.66%

COc1ccc(C(=O)N2CCN(c3cc(CCN)nc(C)n3)CC2)cc1
Percent Effect (30.3 µM, […]): 0.4639%

Cc1nc(C2CCNCC2)cc(N2CCOc3ccccc3C2)n1
Percent Effect (30.3 µM, […]): 38.29%

Cc1nc(CN)cc(N2CCC(O)(c3ccc(Cl)cc3)CC2)n1
Percent Effect (30.3 µM, […]): -13.57%

COc1cc2nc(NCCNS(C)(=O)=O)cc(C)c2cc1OC
Percent Effect (30.3 µM, […]): -28.24%

O=C(O)C(F)(F)F.O=C(O)C(F)(F)F.c1csc(CN2CCCC3(COCCN(Cc4c[nH]nn4)C3)C2)c1 (stereo unspecified)
Percent Effect (30.3 µM, […]): 14.23%

Cc1ccccc1C1(C(=O)N2CCOC(C)C2)CCOCC1 (stereo unspecified)
Percent Effect (30.3 µM, […]): -3.571%

Cc1nc(CN(C)C2CCN(Cc3ccc(C(N)=O)cc3)C2)no1 (stereo unspecified)
Percent Effect (30 µM): 31.74%

Cc1cccc(S(=O)(=O)NC(=O)CN(C)Cc2ccccc2)c1
Percent Effect (30.3 µM, […]): 14.38%

Cc1ccccc1[C@@H]1CN(Cc2ccc(C(F)(F)F)nc2)C[C@H]1C(=O)O
Percent Effect (30.3 µM, […]): 13.27%

Fc1ccc(OCCNC2CCN(Cc3ccccn3)CC2)c(F)c1
Percent Effect (30.3 µM, […]): 52.55%

N#Cc1ccc(NC2CCN(Cc3ccccn3)CC2)c(F)c1
Percent Effect (30.3 µM, […]): -12.41%

Fc1ccc(OCCNC2CCN(Cc3ccncc3)CC2)c(F)c1
Percent Effect (30.3 µM, […]): 39.31%

CCN1CCN(CC(O)c2ccc(OC(F)(F)F)cc2)CC1 (stereo unspecified)
Percent Effect (30 µM, 30.03 µM): 18.61%

O=C1CC2(CCN(C(=O)C3CCCCC3)C2)Nc2ccccc2N1 (stereo unspecified)
Percent Effect (30.3 µM, […]): 29.44%

Cc1nc(CO[C@H]2CN(C(=O)c3cnoc3C)[C@@H]3COC[C@H]23)cs1.O=C(O)C(F)(F)F
Percent Effect (30.3 µM, […]): 6.994%

CCOCC(O)CN1CCN(C(=O)c2cc(C)ccc2F)CC1 (stereo unspecified)
Percent Effect (30 µM): -8.817%

COCCOCC(=O)NC(C#N)c1cccc(Cl)c1Cl (stereo unspecified)
Percent Effect (30.3 µM, […]): -18.55%

CCOCC1c2c(ncn2C(C)C)CCN1C(=O)C1CC1 (stereo unspecified)
Percent Effect (30.3 µM, […]): 23.55%

c1cc(-c2ccc3c(c2)CCC32CCN(c3nncs3)CC2)co1
Percent Effect (30.3 µM, […]): -6.512%

Cc1ccc2c(c1)C1(CC2)CCN(c2nncs2)CC1
Percent Effect (30 µM, 30.03 µM): 8.524%

c1cc(-c2ccc3c(c2)C2(CC3)CCN(c3nncs3)CC2)ccn1
Percent Effect (30.3 µM, […]): 59.16%

O=C(O)C(F)(F)F.c1cncc(-c2ccc3c(c2)C2(CC3)CCN(c3nncs3)CC2)c1
Percent Effect (30 µM, 30.03 µM): 47.88%

O=C(O)C(F)(F)F.c1cc(-c2ccc3c(c2)CCC32CCN(c3nncs3)CC2)ccn1
Percent Effect (30.3 µM, […]): 73.19%

CN(C)CC(=O)N1CCC2(CCc3ccc(-c4ccncc4)cc32)CC1.O=C(O)C(F)(F)F.O=C(O)C(F)(F)F
Percent Effect (30.3 µM, […]): 33.01%

CCCn1nnnc1CN1Cc2ccccc2CC1c1nnc(C)o1 (stereo unspecified)
Percent Effect (30.3 µM, […]): 14.94%

Cl.c1ccc(CCNc2cccc(C3CCCNC3)n2)cc1 (stereo unspecified)
Percent Effect (30.3 µM, […]): 71.14%

Cc1nn(CCC#N)c(C)c1[C@@H]1C=C[C@@H](NCc2cccc(Cl)c2)C1
Percent Effect (30.3 µM, […]): -10.48%

Cc1nc(S(=O)(=O)CCn2cccn2)n(C2CCCCC2)c1C
Percent Effect (30.3 µM, […]): 21.76%

Cc1nn(C)c(N2CCOCC2)c1CNC1CCS(=O)(=O)C1 (stereo unspecified)
Percent Effect (30.3 µM, […]): 15.34%

Cc1csc(CCCNC(=O)NC2CC(=O)N(C(C)(C)C)C2)n1 (stereo unspecified)
Percent Effect (30.3 µM, […]): 22.59%
